# In the supplement of paper PMC11219838:
# Unmarked numbers belong to inactive results.
# System: Ditylenchus dipsaci
# Test: proportion of mobile D. dipsaci (mixed stage) relative to DMSO control (fraction of DMSO control); higher = more viable, less nematicidal, active = 0.86 or less; extreme values may be limits of the assay
# Conditions: 60 µM; 5 days; temperature: 20 °C
# Procedure, shortened: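 Mobility values are relative to DMSO controls and are averages of two biological replicates. For each well of a 96-well plate, about 20 D. dipsaci worms, grown on pea plants in Gamborg B-5 agar and funnel-extracted into water, were dispensed in distilled water. Plates received pinned compound at 60 µM final with 0.6% v/v DMSO and were sealed and shaken at 200 rpm for 5 days at 20 °C before 2 µL 1 M NaOH was added and mobile worms were scored by microscope.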
row,SMILES,proportion of mobile D. dipsaci
1,CCOC(=O)c1ccc(OCc2nc(-c3cccs3)no2)cc1,1
2,O=C(CSc1nnc(-c2ccccc2)o1)Nc1ccccc1C(F)(F)F,1
3,CCOc1ccccc1-c1nnc(SCC(=O)NC(C)CC)o1 (stereo not drawn),1
4,Cc1ccc(-c2nc(-c3ccncc3)no2)c(Cl)c1,1
5,c1cc(-c2noc(C34CC5CC(CC(C5)C3)C4)n2)ccn1,1
6,COc1ccc(-c2nnc(SCC(=O)Nc3ccccc3F)o2)cc1,1
7,Cc1ccc(OCc2nc(-c3ccccc3)no2)cc1C,1
8,CC1Cc2ccccc2N1C(=O)CSc1nnc(-c2ccccc2)o1 (stereo not drawn),1
9,Cc1[nH]c2ccc(-c3nnc(SCC(=O)NCc4ccc(F)cc4)o3)cc2c1C,1
10,CCOc1cc(C#N)ccc1OCc1nc(-c2cccs2)no1,1
11,O=C(CSc1nnc(-c2ccccc2)o1)Nc1cccc(Br)c1,1
12,NC(=O)COc1ccccc1-c1nc(-c2ccccc2Cl)no1,1
13,CCc1cccc(CC)c1NC(=O)CSc1nnc(-c2ccccc2OC)o1,1
14,O=C(CSc1nnc(-c2ccc(Cl)cc2)o1)NCc1ccccc1,1
15,C=CCSc1nnc(-c2ccc(Br)cc2)o1,0.85 (active)
16,Cc1ccc(OCc2nc(-c3ccc(Br)o3)no2)cc1C,1
17,O=C(CSc1nnc(-c2ccc(Cl)cc2)o1)Nc1nccs1,1
18,CCNC(=O)c1ccccc1-c1nc(-c2ccc(F)cc2)no1,1
19,Cc1ccccc1OCc1nc(-c2cccs2)no1,1

row,SMILES,proportion of mobile D. dipsaci
1,Cc1cc(C)c(NC(=O)CSc2nnc(-c3ccc(Br)cc3)o2)c(C)c1,1
2,CCN(CC)C(=O)CSc1nnc(-c2ccc(Cl)cc2Cl)o1,1
3,Cc1ccccc1-c1noc(COc2ccc(Cl)cc2Cl)n1,1
4,Clc1ccccc1-c1noc(-c2cccnc2)n1,1
5,COc1ccc(-c2noc(CSc3nc(C)cc(C)n3)n2)cc1,0.833 (active)
6,COc1ccc(-c2nnc(SCc3ccccc3)o2)cc1,1
7,O=C(CSc1nnc(-c2cccc(Cl)c2)o1)Nc1ccccc1,1
8,COc1ccc(-c2noc(C34CC5CC(CC(C5)C3)C4)n2)cc1,1
9,O=C(Nc1ccc(-c2noc(COc3ccccc3)n2)cc1)c1ccc(F)cc1,1
10,Cc1ccccc1-c1noc(CSc2nc3ccccc3[nH]2)n1,1
11,Cc1cccc(C)c1NC(=O)CSc1nnc(-c2ccncc2)o1,1
12,CCOc1cc(-c2nc(-c3ccc(C)nc3OCC)no2)cc(OCC)c1OCC,1
13,CCOC(=O)c1sc(NC(=O)CSc2nnc(-c3ccc(Cl)cc3)o2)c(C#N)c1C,1
14,COc1ccccc1NC(=O)c1ccccc1-c1nc(-c2ccccc2F)no1,1
15,CCCCCOC(=O)CSc1nnc(-c2ccc(Cl)cc2Cl)o1,1
16,Cc1ccc(-c2nc(-c3ccc4c(c3)OCO4)no2)cc1,1
17,CCOc1ccc(NC(=O)CSc2nnc(-c3ccncc3)o2)cc1,1
18,Cc1ccc(OCc2nc(-c3ccncc3)no2)c(Br)c1,1
19,COc1cccc(-c2noc(-c3ccc(C)cc3)n2)c1,1
